In PubChem BioAssay AID709 (SRMLSC, 2007) one finds fluorescence fold increase data, which are given here for 101 compounds.

In all, about 65,000 compounds went through this assay and about 3,600 (5.5%) were called active. The sample holds actives, similar compounds and a random draw of the others, so the mix is not that of the screen. Values without a mark were called inactive.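 How the source made its calls: active means at 10 µM, mean starting fluorescence two-fold or more over control wells; inactive means the rest.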

A short description of the assay: intrinsic fluorescence of library compounds, ex339/em460 – biochemical, MLSMR library, data from DPM-DC assay, artefact control, profiling panel (AID 709).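 Further: signal is the first read of a kinetic run.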 The settings on record: compound autofluorescence, ex339/em460 nm, NADH buffer; at 10 µM; active compounds read high; 1 = no-compound wells, NADH background.
Regarding `C=CCNC(=O)CSc1nc2sc(C)c(C)c2c(=O)[nH]1`, the fluorescence fold increase is 1.

In the case of `CC1(C)CC(=O)NC=C(c2ccccc2)C1`, the fluorescence fold increase was 1.06.

On to `CCOC(=O)C1CCN(C(=O)Cn2cc(C#N)c3ccccc32)CC1`, for which the fluorescence fold increase is 1.19.

For the compound `CCOC(=O)c1cc2ccccc2nc1C`, the fluorescence fold increase was 1.08.

For `C=CCc1cccc2cc(C(=O)N3CCN(C(=O)OCC)CC3)c(=O)oc12`, the fluorescence fold increase was 1.17.

Take `CN(C(=O)c1ccno1)c1nnc(-c2cccnc2)s1`: the fluorescence fold increase is 1.68.

In the case of `CCN(CC)CCNC(=O)C1c2ccccc2C(=O)N(C)C1c1cn(C)c2ccccc12` (stereo unspecified), the fluorescence fold increase was 1.07.

As for `O=C(CCc1ccccc1)Nc1cccc(-c2nnc(-c3ccco3)o2)c1`, the fluorescence fold increase is 1.31.

As to `CCCC(=O)Nc1ccc2c(c1)nc1n2CCSC1`, the fluorescence fold increase was 1.21.

For `Cc1nnc(SCC(=O)Nn2cnnc2)s1`, the fluorescence fold increase was 1.03.

For `Cc1cc(NC(=O)c2cccc(N3C(=O)CCC3=O)c2)no1`, the fluorescence fold increase is 1.09.

Consider `O=C(Oc1cccnc1)c1cc2ccccc2oc1=O`, for which the fluorescence fold increase is 1.24.

For the compound `COc1ccc(OC)c2sc(NC(=O)C3COc4ccccc4O3)nc12` (stereo unspecified), the fluorescence fold increase was 1.19.

As to `O=C(NCc1ccco1)c1cccn2c(=O)c3cc(Br)ccc3nc12`, the fluorescence fold increase is 2.53 (active).

Regarding `COc1cccc(-c2nnc(NC(=O)c3ccc(S(=O)(=O)N(CC(C)C)CC(C)C)cc3)o2)c1`, the fluorescence fold increase was 3.77 (active).

As to `CCOC(=O)N1CCN(C(=O)c2ccc(S(=O)(=O)c3ccc(C)cc3)c(NC(C)=O)c2)CC1`, the fluorescence fold increase is 1.2.

On to `CC(=O)Nn1cc2c(=O)n(C)c(=O)n(C)c2c1`, for which the fluorescence fold increase is 1.03.

Regarding `Cc1ccc(Cn2c(C)nc3c(c2=O)c2nc4ccccc4nc2n3Cc2ccco2)cc1`, the fluorescence fold increase is 2.34 (active).

Take `CCCOc1ccc(-c2nc(N)n[nH]2)cc1`: the fluorescence fold increase was 1.14.

For the compound `CCOC(=O)CCc1c(C)c(C#N)c2[nH]c3ccccc3n2c1=O`, the fluorescence fold increase is 2.29 (active).

As for `COc1ccc2c(c1OC)C(=O)OC2c1c(O)nc(SC)n(-c2ccccc2)c1=O` (stereo unspecified), the fluorescence fold increase was 1.06.

Consider `CCCCC(=O)Nc1ccc2c(c1)C(=O)NC2=O`, for which the fluorescence fold increase is 2.11 (active).

Regarding `CCc1nnc(NC(=O)CSc2nnc(COc3ccc(C#N)cc3)n2-c2ccccc2)s1`, the fluorescence fold increase is 1.27.

`O=C(CC1OC(=O)c2ccccc21)NC1CCCCC1` (stereo unspecified): the fluorescence fold increase was 1.08.

For `CCc1nc(N2CCN(c3nc(C)cc(C)n3)CC2)c2oc3ccccc3c2n1`, the fluorescence fold increase was 2.49 (active).

For the compound `N#Cc1nc(COc2ccc(Cl)cc2)oc1N1CCCC1`, the fluorescence fold increase is 1.02.

As for `O=C(O)C1CCN1C1CCCCC1` (stereo unspecified), the fluorescence fold increase was 0.88.

Consider `Cc1cc(C)c2c(n1)nn1c(N3CCOCC3)cc(C)nc21`, for which the fluorescence fold increase is 2.97 (active).

`O=S(=O)(NCCNS(=O)(=O)c1ccccc1)c1ccccc1`: the fluorescence fold increase was 1.04.

In the case of `CN(C(=O)C1CCOC1)c1nnc(-c2cccnc2)s1` (stereo unspecified), the fluorescence fold increase was 1.03.

`CC1(C)Cc2cccc(OCC(=O)Nc3nccs3)c2O1`: the fluorescence fold increase is 1.08.

On to `COC(=O)COc1ccc(S(=O)(=O)Nc2ccc(NC(C)=O)cc2)cc1`, for which the fluorescence fold increase is 1.1.

For the compound `O=c1c(-c2ccccc2)coc2c(CN3CCOCC3)c(O)ccc12`, the fluorescence fold increase is 2.45 (active).

As for `CC(=O)c1cc2c(cc1N)OCO2`, the fluorescence fold increase is 1.13.

As for `FC(F)(F)c1cc(-c2ccco2)nc(N2CCOCC2)n1`, the fluorescence fold increase was 1.11.

As for `C[N+]1(CCNC(=O)/C=N/O)CCCCC1`, the fluorescence fold increase was 1.1.

As to `CCCc1nc2ccccc2c(C(=O)OCc2nnc(-c3cc(OC)c(OC)c(OC)c3)o2)c1CC`, the fluorescence fold increase was 1.12.

Regarding `Cc1ccc2c(c1)sc1ncc(NC(=O)c3ccccc3)c(=O)n12`, the fluorescence fold increase is 2.43 (active).

Consider `COc1ccccc1N1CCN(C(=O)c2cn(-c3ccccc3)nc2-c2cccnc2)CC1`, for which the fluorescence fold increase was 1.12.

For `O=c1[nH]c(-c2cccs2)nc2ccccc12`, the fluorescence fold increase was 1.17.

With `COC(=O)c1sc(NC(=O)c2ccc(OC)cc2OC)nc1C`, the fluorescence fold increase was 2.06 (active).

Take `CCNC(=O)CN(c1ccc(C)cc1)S(=O)(=O)c1ccc(SC)cc1`: the fluorescence fold increase was 1.06.

Take `Cc1c(C(=O)OCc2cc(=O)n3cc(Br)ccc3n2)oc2ccccc12`: the fluorescence fold increase was 1.07.

With `CS(=O)(=O)NCc1ccc(C(=O)NCc2ccccc2)cc1`, the fluorescence fold increase is 1.04.

For `O=C(Cn1c(-c2ccccn2)nc2ccccc21)NCCN1CCOCC1`, the fluorescence fold increase was 1.39.

Regarding `Cc1cc(NC(=O)CSCc2nc(-c3cccc(Cl)c3)oc2C)no1`, the fluorescence fold increase was 1.06.

As for `O=C1CCCc2c1[nH]c1ccc(Br)cc21`, the fluorescence fold increase was 1.13.

Turning to `Cc1ccccc1NC(=O)c1ccccc1`, the fluorescence fold increase was 1.09.

For the compound `COc1ccc(-n2nnc3c(=O)n(CC(=O)N4CCC(Cc5ccccc5)CC4)cnc32)cc1`, the fluorescence fold increase is 1.08.

As to `COCCNc1nc(-n2nc(C)cc2C)nc2sc3c(c12)CCCC3`, the fluorescence fold increase is 3.57 (active).

On to `Cc1nn(-c2ccccc2)c2c1C(=O)NC(=O)C(C)(C)C2`, for which the fluorescence fold increase is 1.03.

`COc1ccc(-c2nnc(SCC(=O)c3cccs3)o2)c(OC)c1`: the fluorescence fold increase was 1.12.

As for `O=c1oc2c(CN3CCCCC3)c(O)ccc2c2c1CCCCC2`, the fluorescence fold increase was 2.34 (active).

Take `CCN(CC)C(=O)CSc1nnc(-c2cccc(OC)c2)o1`: the fluorescence fold increase was 1.05.

For `CCCNc1ncnc2sc(C)c(C)c12`, the fluorescence fold increase was 1.15.

Turning to `CC1CCN(C(=O)CSc2ccc3nnc(-c4cccc(F)c4)n3n2)CC1`, the fluorescence fold increase was 1.4.

Turning to `COc1ccc(C(=O)OCC(=O)c2ccc(C)c(S(=O)(=O)N3CCOCC3)c2)cc1OC`, the fluorescence fold increase is 1.

Consider `CC(NCCO)C(=O)C12CC3CC(CC(C3)C1)C2` (stereo unspecified), for which the fluorescence fold increase is 1.13.

As for `O=c1[nH]nc(Cc2ccccn2)c2ccccc12`, the fluorescence fold increase is 1.07.

As for `COc1ccc(/C(O)=C2/C(=O)C(=O)N(c3nc(C)c(C)s3)C2c2ccco2)cc1` (stereo unspecified), the fluorescence fold increase is 1.08.

On to `COc1ccc2[nH]c(=O)c(-c3noc(-c4ccc(F)cc4)n3)cc2c1`, for which the fluorescence fold increase is 1.38.

With `Cc1ccc(N2CCN(S(=O)(=O)N(C)C)CC2)cc1Cl`, the fluorescence fold increase was 1.11.

For `CSc1nnc(-c2ccncc2)n1CCCN1CCCC1=O`, the fluorescence fold increase was 0.81.

In the case of `CC(=O)NC(Cc1ccc(F)cc1)C(=O)O` (stereo unspecified), the fluorescence fold increase was 1.02.

As for `COc1ccc2[nH]c(=O)c(CN(Cc3nnnn3CCc3ccccc3)CC3CCCO3)cc2c1` (stereo unspecified), the fluorescence fold increase is 2.03 (active).

In the case of `CCCCc1nc2ccccc2c(NC(=O)CN2CCN(C)CC2)c1CCC`, the fluorescence fold increase was 1.08.

With `Cn1c(=O)c2c(nc(OCc3cccnc3)n2Cc2ccccc2)n(C)c1=O`, the fluorescence fold increase was 1.09.

Consider `Cc1nc(SC(C)C)[nH]c(=O)c1Cc1ccccc1`, for which the fluorescence fold increase was 1.11.

Consider `COCCn1c(=O)[nH]c2cc(C(=O)NCc3cccnc3)ccc2c1=O`, for which the fluorescence fold increase is 1.48.

With `COc1cccc(NC(=O)C(C)Oc2ccccc2)c1` (stereo unspecified), the fluorescence fold increase was 1.11.

As to `Cc1ccc(OCc2nc(C#N)c(N3CCCC3)o2)cc1`, the fluorescence fold increase was 1.03.

Regarding `COC(=O)Cc1c(C)c2ccc(OCC(=O)NCc3ccc4c(c3)OCO4)cc2oc1=O`, the fluorescence fold increase is 2.07 (active).

Regarding `Cc1nc2c(-c3ccccc3)c(C)[nH]n2c(=O)c1Cl`, the fluorescence fold increase was 2.16 (active).

For `Cc1ccc(-c2c3c(=O)n(C)c(=O)n(C)c3cn2-n2cnnc2)cc1`, the fluorescence fold increase was 1.07.

On to `CCOC(=O)N1CCN(C(=O)CSc2ccc(Cl)cc2)CC1`, for which the fluorescence fold increase is 1.07.

With `CCOc1ccc2nc(NC(=O)CSc3nc4c(c(=O)n(C)c(=O)n4C)n3CC)sc2c1`, the fluorescence fold increase was 1.12.

Turning to `CSc1nc(C)nc2c1c(=O)n(C)c(=O)n2C`, the fluorescence fold increase was 1.11.

For `CCCCOCCCNC(=O)c1ccccc1OCC`, the fluorescence fold increase is 1.

Consider `O=C(Nc1ccncc1)c1c(F)cccc1F`, for which the fluorescence fold increase is 1.11.

Turning to `COc1ccc(N(Cc2cc3cc(OC)ccc3[nH]c2=O)S(C)(=O)=O)cc1`, the fluorescence fold increase is 3 (active).

Consider `Cn1c(=O)[nH]c(=O)c2c1nc(CN1CCN(c3ccccc3F)CC1)n2CCc1ccccc1`, for which the fluorescence fold increase is 1.09.

For `O=C(CSc1nnc(Cc2ccccc2)n1-c1ccccc1)N1CCOCC1`, the fluorescence fold increase was 1.04.

For the compound `Cc1nn2c3ccccc3nc2n(C)c1=O`, the fluorescence fold increase was 0.93.

In the case of `Nc1nonc1-c1noc(-c2ccc(Br)o2)n1`, the fluorescence fold increase is 1.07.

For `Cc1c(C(=O)OCC(=O)N(CCC#N)c2ccccc2)oc2c1ccc1ccccc12`, the fluorescence fold increase was 2.16 (active).

With `Clc1ccc(Cc2nnc(-c3cccs3)o2)cc1`, the fluorescence fold increase is 1.11.

Take `c1ccc(-c2cn3cccnc3n2)cc1`: the fluorescence fold increase was 2.51 (active).

Take `Cc1nn(Cc2ccccc2)c(Cl)c1C(=O)OC1CCOC1=O` (stereo unspecified): the fluorescence fold increase is 1.07.

For `O=C(NCc1cn2ccsc2n1)Nc1ccc(Cl)cc1`, the fluorescence fold increase is 1.11.

For the compound `CCN1CCCC1CNc1ncnc2c1[nH]c1ccc(F)cc12` (stereo unspecified), the fluorescence fold increase is 3.05 (active).

On to `COc1ccc(CSc2nc(N3CCOCC3)c3c(c2C#N)CC(C)(C)OC3)cc1`, for which the fluorescence fold increase was 1.08.

Turning to `Cn1c(Cc2csc(N)n2)nnc1SC/C=C/c1ccccc1`, the fluorescence fold increase was 1.1.

Regarding `CC1(C)C(=O)Nc2ccccc2N1C(=O)COC(=O)Cn1cnc2ccccc2c1=O`, the fluorescence fold increase is 1.03.

Turning to `Cc1nc(NCCN)c(C#N)c2c1COC(C)(C)C2`, the fluorescence fold increase is 1.92.

In the case of `COc1ccc(S(=O)(=O)Nc2ccc3c(c2)OCO3)cc1Cl`, the fluorescence fold increase was 1.03.

On to `Cc1nc2nc(COc3ccccc3)[nH]n2c(=O)c1Cc1ccccc1`, for which the fluorescence fold increase is 1.09.

As to `O=C(O)c1ccc(NC(=O)C2CCCCC2)cc1`, the fluorescence fold increase was 1.11.

On to `CCOc1ccc(C(CC(=O)O)NC(=O)COc2ccccc2)cc1` (stereo unspecified), for which the fluorescence fold increase was 1.07.

Take `CCOC(=O)C1CCN(C(=O)c2oc3ccc(S(=O)(=O)N4CCCCCC4)cc3c2C)CC1`: the fluorescence fold increase was 1.08.

With `C=C(C)c1cccc(C(C)(C)NC(=O)N2CCN(c3ncccn3)CC2)c1`, the fluorescence fold increase was 1.1.

On to `CCOC(=O)N1CCC(NC(=O)CN2C(=O)COc3ccc(C(C)(C)C)cc32)CC1`, for which the fluorescence fold increase is 1.02.
